Key:
Assay in all cases: log2 ratio of Biotin-Ahx-Ub-VS probe labelling (fragment/DMSO); higher = less target engagement (more negative = stronger competition), active = hit call of the paper (q ≤ 0.05, log2 ratio ≤ -1)
Details in all cases: compound concentration: 200 uM; treatment time: 3 h
USP19 = biological target: T1, USP19 (UniProt O94966)
T1 sequence (whole entry): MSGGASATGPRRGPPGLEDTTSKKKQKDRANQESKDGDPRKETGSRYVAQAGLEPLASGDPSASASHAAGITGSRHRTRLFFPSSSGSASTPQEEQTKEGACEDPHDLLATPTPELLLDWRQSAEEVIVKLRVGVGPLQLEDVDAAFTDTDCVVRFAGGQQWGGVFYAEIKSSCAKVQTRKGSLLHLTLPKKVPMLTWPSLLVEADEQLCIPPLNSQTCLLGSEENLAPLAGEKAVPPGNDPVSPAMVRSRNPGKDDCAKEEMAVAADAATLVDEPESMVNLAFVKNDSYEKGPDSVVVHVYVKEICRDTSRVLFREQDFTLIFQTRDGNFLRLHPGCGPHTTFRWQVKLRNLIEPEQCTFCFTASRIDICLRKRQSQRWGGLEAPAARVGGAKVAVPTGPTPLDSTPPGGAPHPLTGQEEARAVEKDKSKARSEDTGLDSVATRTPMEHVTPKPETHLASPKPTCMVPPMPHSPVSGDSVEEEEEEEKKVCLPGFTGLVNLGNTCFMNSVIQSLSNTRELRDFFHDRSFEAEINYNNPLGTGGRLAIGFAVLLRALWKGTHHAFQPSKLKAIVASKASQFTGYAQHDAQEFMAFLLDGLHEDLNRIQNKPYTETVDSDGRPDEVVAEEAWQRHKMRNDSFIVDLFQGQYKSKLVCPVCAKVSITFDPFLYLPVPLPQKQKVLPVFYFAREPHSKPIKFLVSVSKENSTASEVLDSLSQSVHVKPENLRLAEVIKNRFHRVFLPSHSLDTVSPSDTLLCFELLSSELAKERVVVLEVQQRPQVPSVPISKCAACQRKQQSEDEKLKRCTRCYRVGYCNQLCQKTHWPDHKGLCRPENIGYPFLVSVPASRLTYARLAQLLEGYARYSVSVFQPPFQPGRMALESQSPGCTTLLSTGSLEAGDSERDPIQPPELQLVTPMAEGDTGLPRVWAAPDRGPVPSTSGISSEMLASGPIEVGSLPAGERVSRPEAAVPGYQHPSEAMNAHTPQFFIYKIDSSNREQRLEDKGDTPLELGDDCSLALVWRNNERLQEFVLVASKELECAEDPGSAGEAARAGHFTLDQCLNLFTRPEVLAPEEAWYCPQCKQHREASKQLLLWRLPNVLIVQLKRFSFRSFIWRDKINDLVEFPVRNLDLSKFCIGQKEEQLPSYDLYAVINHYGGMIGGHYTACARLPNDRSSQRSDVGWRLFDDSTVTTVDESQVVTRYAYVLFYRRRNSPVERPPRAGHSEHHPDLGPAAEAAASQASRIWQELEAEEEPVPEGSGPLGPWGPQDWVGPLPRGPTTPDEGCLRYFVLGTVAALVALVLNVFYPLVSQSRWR
Method in brief: (§1)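 Labelling with Biotin-Ahx-Ub-VS (0.5 µM final, 1 h) followed a 3 h triplicate treatment of HEK293T lysate (495 µg per sample, Tris/CHAPS/IGEPAL buffer with protease inhibitors) with fragment at 200 µM or vehicle. Labelled DUBs were NeutrAvidin-enriched, digested with LysC and trypsin, and run by diaPASEF LC-MS/MS. The values, average log2 fragment/vehicle ratios by unpaired t-test, come from global-median-normalised Spectronaut label-free quantities. Proteins with ≥2 unique peptides were used.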

USP24 = USP24 (UniProt Q9UPU5)
Chain of USP24 (Q9UPU5 whole entry): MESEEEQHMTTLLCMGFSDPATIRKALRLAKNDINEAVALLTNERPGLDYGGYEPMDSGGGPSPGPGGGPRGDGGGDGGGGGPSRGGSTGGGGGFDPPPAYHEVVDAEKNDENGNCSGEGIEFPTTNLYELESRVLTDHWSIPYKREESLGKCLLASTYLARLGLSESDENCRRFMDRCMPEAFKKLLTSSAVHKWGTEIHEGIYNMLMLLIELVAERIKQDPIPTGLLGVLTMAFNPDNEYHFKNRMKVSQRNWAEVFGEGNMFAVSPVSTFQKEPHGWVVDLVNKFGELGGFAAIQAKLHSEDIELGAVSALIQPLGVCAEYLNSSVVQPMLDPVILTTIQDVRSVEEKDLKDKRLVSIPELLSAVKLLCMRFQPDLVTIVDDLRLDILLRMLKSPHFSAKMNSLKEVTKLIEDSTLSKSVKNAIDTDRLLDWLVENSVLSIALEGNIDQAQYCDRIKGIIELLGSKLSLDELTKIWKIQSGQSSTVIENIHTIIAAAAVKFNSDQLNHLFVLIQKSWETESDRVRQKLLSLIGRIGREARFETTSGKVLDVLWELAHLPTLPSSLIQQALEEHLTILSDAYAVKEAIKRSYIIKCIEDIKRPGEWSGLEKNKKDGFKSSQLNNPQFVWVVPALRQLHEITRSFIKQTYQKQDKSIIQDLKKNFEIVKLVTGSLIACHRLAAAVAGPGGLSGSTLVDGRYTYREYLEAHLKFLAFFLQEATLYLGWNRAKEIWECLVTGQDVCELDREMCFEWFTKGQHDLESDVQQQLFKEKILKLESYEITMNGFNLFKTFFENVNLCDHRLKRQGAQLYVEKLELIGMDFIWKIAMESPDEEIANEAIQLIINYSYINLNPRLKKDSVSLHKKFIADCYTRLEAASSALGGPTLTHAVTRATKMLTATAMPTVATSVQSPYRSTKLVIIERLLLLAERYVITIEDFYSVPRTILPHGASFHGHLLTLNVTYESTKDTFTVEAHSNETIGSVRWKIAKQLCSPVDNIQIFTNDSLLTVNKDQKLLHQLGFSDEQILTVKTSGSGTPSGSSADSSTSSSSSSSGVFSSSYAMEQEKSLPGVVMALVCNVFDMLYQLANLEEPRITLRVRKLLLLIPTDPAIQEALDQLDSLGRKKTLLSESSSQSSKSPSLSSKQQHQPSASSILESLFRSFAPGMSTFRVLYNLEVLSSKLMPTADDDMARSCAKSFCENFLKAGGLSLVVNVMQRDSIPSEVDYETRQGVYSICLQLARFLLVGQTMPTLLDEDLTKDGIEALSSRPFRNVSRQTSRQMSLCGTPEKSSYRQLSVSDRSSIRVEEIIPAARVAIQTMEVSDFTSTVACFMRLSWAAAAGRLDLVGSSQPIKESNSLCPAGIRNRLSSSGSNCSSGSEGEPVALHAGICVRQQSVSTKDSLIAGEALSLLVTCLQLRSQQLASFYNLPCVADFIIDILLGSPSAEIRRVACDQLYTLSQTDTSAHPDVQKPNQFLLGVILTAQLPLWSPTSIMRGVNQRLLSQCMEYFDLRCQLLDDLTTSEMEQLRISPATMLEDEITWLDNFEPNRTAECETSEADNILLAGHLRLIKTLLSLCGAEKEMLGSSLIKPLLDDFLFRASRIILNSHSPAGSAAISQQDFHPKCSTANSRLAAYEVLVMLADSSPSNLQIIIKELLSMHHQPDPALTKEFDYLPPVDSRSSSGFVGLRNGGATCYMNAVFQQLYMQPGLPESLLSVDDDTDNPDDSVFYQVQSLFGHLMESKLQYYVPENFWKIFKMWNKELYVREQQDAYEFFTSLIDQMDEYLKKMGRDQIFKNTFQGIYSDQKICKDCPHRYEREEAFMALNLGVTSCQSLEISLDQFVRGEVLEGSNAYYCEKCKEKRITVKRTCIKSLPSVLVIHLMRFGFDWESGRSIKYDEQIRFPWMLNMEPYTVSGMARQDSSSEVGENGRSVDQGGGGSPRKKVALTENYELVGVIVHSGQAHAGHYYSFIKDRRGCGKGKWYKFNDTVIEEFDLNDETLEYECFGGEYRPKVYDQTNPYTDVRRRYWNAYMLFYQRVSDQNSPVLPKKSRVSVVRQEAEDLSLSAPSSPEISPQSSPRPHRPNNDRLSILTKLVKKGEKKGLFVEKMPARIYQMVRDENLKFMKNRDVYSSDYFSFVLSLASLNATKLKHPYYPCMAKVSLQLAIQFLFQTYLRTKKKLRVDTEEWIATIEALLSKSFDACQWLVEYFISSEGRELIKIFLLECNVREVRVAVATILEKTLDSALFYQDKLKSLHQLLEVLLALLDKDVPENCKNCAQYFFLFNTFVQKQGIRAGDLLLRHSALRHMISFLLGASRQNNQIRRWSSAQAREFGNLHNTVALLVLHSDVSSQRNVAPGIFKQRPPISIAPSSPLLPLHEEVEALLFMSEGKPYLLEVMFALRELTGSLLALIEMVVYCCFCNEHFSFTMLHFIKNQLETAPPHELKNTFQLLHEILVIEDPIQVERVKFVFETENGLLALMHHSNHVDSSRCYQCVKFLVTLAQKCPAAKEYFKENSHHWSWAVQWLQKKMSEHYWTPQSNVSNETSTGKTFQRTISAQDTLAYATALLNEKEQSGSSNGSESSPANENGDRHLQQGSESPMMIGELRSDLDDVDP
Method in brief: as §1

USP25 = biological target: T2, USP25 (UniProt Q9UHP3)
T2 sequence (whole entry): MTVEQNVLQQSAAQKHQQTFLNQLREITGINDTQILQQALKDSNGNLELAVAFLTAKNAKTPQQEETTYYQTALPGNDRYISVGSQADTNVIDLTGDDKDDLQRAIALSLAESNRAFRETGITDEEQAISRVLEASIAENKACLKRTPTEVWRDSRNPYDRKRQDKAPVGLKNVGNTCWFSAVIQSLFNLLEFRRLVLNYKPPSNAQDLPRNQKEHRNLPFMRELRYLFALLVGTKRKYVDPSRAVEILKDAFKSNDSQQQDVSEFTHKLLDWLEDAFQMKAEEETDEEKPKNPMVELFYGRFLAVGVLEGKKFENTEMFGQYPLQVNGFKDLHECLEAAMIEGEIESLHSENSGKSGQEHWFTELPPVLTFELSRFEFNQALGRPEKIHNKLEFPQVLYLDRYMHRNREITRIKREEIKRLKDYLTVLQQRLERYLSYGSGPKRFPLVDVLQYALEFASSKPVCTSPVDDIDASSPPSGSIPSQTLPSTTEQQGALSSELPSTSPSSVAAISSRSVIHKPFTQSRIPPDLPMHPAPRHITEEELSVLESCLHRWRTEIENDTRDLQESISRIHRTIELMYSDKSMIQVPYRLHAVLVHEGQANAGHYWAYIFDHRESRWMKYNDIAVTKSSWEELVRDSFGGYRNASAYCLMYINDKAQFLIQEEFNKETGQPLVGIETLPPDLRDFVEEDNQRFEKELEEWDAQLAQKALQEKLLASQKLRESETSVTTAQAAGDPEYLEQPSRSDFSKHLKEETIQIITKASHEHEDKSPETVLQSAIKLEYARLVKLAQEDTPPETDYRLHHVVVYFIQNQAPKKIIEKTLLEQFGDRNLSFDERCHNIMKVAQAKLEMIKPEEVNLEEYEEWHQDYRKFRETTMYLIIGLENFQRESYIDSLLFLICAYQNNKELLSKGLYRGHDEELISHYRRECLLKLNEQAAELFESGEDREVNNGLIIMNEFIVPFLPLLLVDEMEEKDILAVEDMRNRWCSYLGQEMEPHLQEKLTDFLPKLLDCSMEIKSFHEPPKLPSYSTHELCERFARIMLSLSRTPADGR
Method in brief: as §1

USP28 = biological target: T3, USP28 (UniProt Q96RU2)
T3 sequence (whole entry): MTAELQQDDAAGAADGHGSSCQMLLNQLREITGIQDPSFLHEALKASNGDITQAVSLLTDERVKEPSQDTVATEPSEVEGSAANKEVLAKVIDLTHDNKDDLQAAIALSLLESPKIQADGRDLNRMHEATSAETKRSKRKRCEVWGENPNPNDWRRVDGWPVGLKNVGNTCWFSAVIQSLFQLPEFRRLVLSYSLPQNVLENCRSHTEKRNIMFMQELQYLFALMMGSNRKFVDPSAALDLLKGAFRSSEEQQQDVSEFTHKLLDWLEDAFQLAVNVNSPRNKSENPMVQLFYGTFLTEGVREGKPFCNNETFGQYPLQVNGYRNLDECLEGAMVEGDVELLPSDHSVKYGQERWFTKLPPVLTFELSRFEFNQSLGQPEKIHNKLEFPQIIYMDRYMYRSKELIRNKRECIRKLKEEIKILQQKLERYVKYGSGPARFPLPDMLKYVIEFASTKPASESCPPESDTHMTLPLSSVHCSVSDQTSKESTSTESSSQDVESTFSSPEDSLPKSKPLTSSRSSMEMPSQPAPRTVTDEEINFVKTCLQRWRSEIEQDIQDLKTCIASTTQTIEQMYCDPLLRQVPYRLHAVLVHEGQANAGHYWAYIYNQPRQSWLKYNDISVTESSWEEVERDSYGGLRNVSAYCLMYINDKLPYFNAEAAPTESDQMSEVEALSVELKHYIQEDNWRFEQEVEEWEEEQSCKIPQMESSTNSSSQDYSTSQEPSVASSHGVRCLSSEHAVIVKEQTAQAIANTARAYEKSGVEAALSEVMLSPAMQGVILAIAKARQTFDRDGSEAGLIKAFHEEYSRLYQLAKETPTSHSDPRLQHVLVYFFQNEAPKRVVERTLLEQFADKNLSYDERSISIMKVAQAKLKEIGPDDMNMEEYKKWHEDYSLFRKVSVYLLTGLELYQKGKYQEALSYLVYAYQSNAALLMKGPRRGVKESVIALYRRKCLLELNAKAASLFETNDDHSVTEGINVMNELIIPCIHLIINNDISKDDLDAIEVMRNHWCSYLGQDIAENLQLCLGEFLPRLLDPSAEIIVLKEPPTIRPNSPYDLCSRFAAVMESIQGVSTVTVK
Method in brief: as §1

Measured: log2 ratio of Biotin-Ahx-Ub-VS probe labelling

CCN(C(=O)CCl)C1CCS(=O)(=O)C1 (centres undefined)
inactive: USP19 0.00457 | USP24 0.0946 | USP25 -0.0672 | USP28 -0.106

From the supplement of paper PMC11732987, “Enantioselective OTUD7B fragment discovery through chemoproteomics screening and high-throughput optimisation” (Communications Chemistry, 2025)
